A short description of this assay: NFkB reporter suppression in cystic fibrosis bronchial cells – cell-based, uHTS hits, panel, cytotoxicity readout, dose response (AID 624344). The settings on record: CF bronchial epithelial cells, PAF-induced NFkB reporter inhibition, with PAF, run 2; at 79 µM (top of the series) unless noted.
Usually inhibition stands for the relative decrease from the control value, in per cent. As for `Cc1nnc(SCC(=O)N2CCC(c3noc4ccc(F)cc34)CC2)s1`, the inhibition was determined as 112%.

On to `Cc1cc2cc(CCNC(=O)C(=O)c3c[nH]c4ccccc34)c(=O)[nH]c2cc1C`, for which the inhibition came out at 95.5%.

As to `CC(=O)c1c(C)n(-c2ccc(C)cc2C)c2ccc(O)cc12`, the inhibition turned out to be 64%.

As for `c1ccc(-c2nc3nonc3nc2-c2ccccc2)cc1`, the inhibition stood at 109%.

In the case of `COc1ccc(S(=O)(=O)c2c(O)c3ccc(C(=O)Nc4ccccc4Cl)cc3[nH]c2=O)cc1`, the inhibition was determined as 106%.

Consider `CCc1cc2c(Sc3nc4ccccc4s3)ncnc2s1`, for which the inhibition came out at 98.3%.

On to `CC(C)(C)OC(=O)NCCCCCNC(=O)c1nc[nH]c1C(=O)NCC(=O)OCc1ccccc1`, for which the inhibition was determined as 101%.

On to `C=C1C(=O)O[C@H]2C[C@H]1[C@@H](OC(C)=O)C/C(C)=C/CC/C(C)=C\CC[C@]2(C)O`, for which the inhibition came to 97.5%.

As for `ON=C1c2ccccc2-c2cc(Br)ccc21`, the inhibition came to 106%.

In the case of `C=C(C)[C@@H]1CC[C@]2(C(=O)O)CC[C@]3(C)[C@H](CC[C@@H]4[C@@]5(C)CC[C@H](O)C(C)(C)[C@@H]5CC[C@]43C)[C@@H]12`, the inhibition is 57.6% [at 19.8 µM].

With `O=C(Nc1ccc([N+](=O)[O-])cc1)Nc1ccc(Cl)cc1F`, the inhibition worked out at 101%.

As for `Nc1nc(N)nc(-c2ccc(Cl)c(Cl)c2)n1`, the inhibition was 101%.

In the case of `CC(=O)N1CC(=O)N=C1SCC(=O)Nc1nc(C)c(-c2ccccc2)s1`, the inhibition was determined as 73.4%.

As for `Cc1ccc(S(=O)(=O)n2cc(-c3ccccc3)c3ccccc32)cc1`, the inhibition turned out to be 108%.

On to `Cc1ccc(C(=O)Nc2cccc(C(F)(F)F)c2)cc1NC(=O)c1cnnc2ccccc12`, for which the inhibition is 88.8%.

For the compound `COc1ccc(OC)c(-c2nnc3n2N=C(c2ccc(OC)c(OCC4CC4)c2)CS3)c1`, the inhibition amounted to 85.1%.

As for `O=C(NCc1ccccc1)C1=C[C@H](c2csc3ccccc23)C[C@H](OCc2ccc(CO)cc2)O1`, the inhibition worked out at 52.1%.

`CCCCCOC(=O)c1[nH]c2c(c1C)C(=O)CC(c1ccco1)C2` (centres undefined): the inhibition turned out to be 62.8%.

On to `CCN(CC)CCNC(=O)c1ccc(NC(=O)C2CCN(c3ncnc4sc(C)c(C)c34)CC2)cc1`, for which the inhibition is 103%.

For `Cc1cccc(C)c1NS(=O)(=O)c1ccc(-c2cnc(C3CC3)o2)cc1`, the inhibition was determined as 105%.

Turning to `CCOC(=O)c1c(-c2ccc(C)cc2)csc1NC(=O)c1ccc(N2C(=O)CCC2=O)cc1`, the inhibition was 81.4%.

As for `CCCNC(=O)COC(=O)c1ccccc1C(=O)c1ccc(Cl)c([N+](=O)[O-])c1`, the inhibition amounted to 99.9%.

Turning to `COc1ccccc1NS(=O)(=O)c1cccc(-n2c(O)c(C=Nc3ccccc3C(=O)O)c3ccccc3c2=O)c1`, the inhibition was found to be 85%.

In the case of `CC(C)C[C@H](CO)Nc1nc(Nc2cccc(Cl)c2)c2ncn(C(C)C)c2n1`, the inhibition came to 100%.

Consider `O=C(Nc1cccc(S(=O)(=O)N2CCCCC2)c1)Nc1ccc(Cl)cc1Cl`, for which the inhibition came to 117%.

On to `COc1ccc(C2=Nn3c(nnc3-c3ccncc3)SC2)cc1`, for which the inhibition worked out at 76.5%.

For the compound `CC(C)C[C@@H](CN1CCCC1CN1C(=S)NC[C@@H]1Cc1ccc(O)cc1)N1C[C@H](Cc2ccc(O)cc2)N(CCc2ccccc2)C1=S` (some centres undefined), the inhibition was found to be 101%.

For `COc1ccc(-c2nc(N3CCOCC3)nc3n[nH]c(N)c23)cc1`, the inhibition was found to be 104%.

Regarding `COc1cc(-c2cc(C(=O)Nc3ccc(S(=O)(=O)NCc4ccco4)cc3)c3ccccc3n2)cc(OC)c1OC`, the inhibition is 102%.

Take `CS(=O)(=O)Nc1cccc(-c2cc(NC=O)c3ncc(-c4ccc(F)cc4)n3c2)c1`: the inhibition worked out at 88.3%.

Turning to `COc1cc2c(c(OC)c1OC)-c1ccc(SC)c(=O)cc1C(NC(=O)C(F)(F)F)CC2` (centres undefined), the inhibition is 79%.

For `Brc1cccc(CSc2nnc(-c3ccncc3)o2)c1`, the inhibition is 99%.

As to `CCOC(=O)c1[nH]c(C)c(C(=O)N2CCc3ccccc32)c1C`, the inhibition turned out to be 43.6%.

For `COc1ccc(CN(CCC(c2ccc(F)cc2)C2CCOC(C)(C)C2)C(=O)c2ccco2)cc1` (centres undefined), the inhibition amounted to 111%.

As for `COc1ccc(-n2c(C)c(C(C)=O)c3cc(O)ccc32)cc1`, the inhibition stood at 95.2%.

Regarding `COc1cccc(NC(=O)CN(C)CC(=O)Nc2ccc(C)c([N+](=O)[O-])c2)c1`, the inhibition is 101%.

For `NC(=O)c1cc2ccc(O)cc2oc1=Nc1ccccc1`, the inhibition came to 95.2%.

Take `CCc1ccccc1NC(=O)CN(C)C(=O)Cn1ncc(Cl)c(Cl)c1=O`: the inhibition was 101%.

For the compound `C/C=C/COC(=O)c1[nH]c2c(c1C)C(=O)CC(c1ccco1)C2` (centres undefined), the inhibition is 92.9%.

The record behind these values is PubChem BioAssay.
